Source: PubChem BioAssay (National Center for Advancing Translational Sciences (NCATS))
An excerpt weighted towards active compounds, which were near 12% of everything screened.
BAZ2B inh: BAZ2B (human) inhibition | Q9UIF8 | AlphaScreen BAZ2B-H3K14Ac peptide displacement | Potency, µM (titrated, usually from 114 µM), inactives show top-dose activity change, negative = inhibition, most hits filed as inhibitors | 360,000 tested, 4.4% active | AID 504333; also: % is scaled to controls: 0 for no effect and ±100 for the full control effect; nearly all actives have a fitted effect of over 60% in size
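Multi-concentration screen (max 110 uM) measuring displacement of acetylated histone H3 peptide from BAZ2B by AlphaScreen, using 50 nM protein, 50 nM peptide and 10 ug/mL streptavidin donor plus Ni-chelate acceptor beads.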
Sfp inh: inhibitors of Bacillus subtilis Sfp phosphopantetheinyl transferase; Biochemical Sfp PPTase activity, qHTS; Potency, µM, inactives show largest response in the series, negative = inhibition, usual class: inhibitors; 310,000 tested, 3.5% active; AID 1490;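 also: the enzyme is Sfp with the accession as filed and its product quenches rhodamine fluorescence; 0% = enzyme reaction without inhibitor and -100% = no enzyme wells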
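Step 1, compound plus 15 nM Sfp-PPTase, 15 min, room temperature. Step 2, add rhodamine-CoA (5 uM) and BHQ-2-YbbR (12.5 uM). Step 3, read 525/598 nm fluorescence at 0 and 30 min.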
PLK1 PBD block: blocks phosphopeptide binding to human PLK1 polo-box domain; Potency, µM, inactives show max response, negative = inhibition, actives largely listed as inhibitors; AID 720504; Plk1 PBD binding of FITC phosphopeptide, fluorescence polarization; P53350; 360,000 tested, 2.8% active; also: series mostly up to about 57 µM; % is scaled to controls: 0 for no effect and ±100 for the full control effect; nearly all actives have a fitted effect of over 65% in size
JMJD2A Tudor inh: inhibitors of human JMJD2A Tudor domain. Potency, µM (doses to about 114 µM), inactives show at the top dose activity change, negative = inhibition, usual class: inhibitors. 390,000 tested, 4.4% active. AlphaScreen JMJD2A-Tudor / H3K4me3 peptide binding; also: % is scaled to controls: 0 for no effect and ±100 for the full control effect; nearly all actives have a fitted effect of over 50% in size
G9a inh: blocks human histone lysine methyltransferase G9a | Q96KQ7 | AID 504332 | Potency, µM (doses to about 102 µM), inactives show top-dose activity, negative = inhibition, most hits filed as inhibitors | 350,000 tested, 8.8% active | G9a H3K9 monomethylation, AlphaScreen, 2 h; also: % is scaled to controls: 0 for no effect and ±100 for the full control effect; nearly all actives have a fitted effect of over 75% in size
Target sequence (Q96KQ7 913-1193 limits assumed): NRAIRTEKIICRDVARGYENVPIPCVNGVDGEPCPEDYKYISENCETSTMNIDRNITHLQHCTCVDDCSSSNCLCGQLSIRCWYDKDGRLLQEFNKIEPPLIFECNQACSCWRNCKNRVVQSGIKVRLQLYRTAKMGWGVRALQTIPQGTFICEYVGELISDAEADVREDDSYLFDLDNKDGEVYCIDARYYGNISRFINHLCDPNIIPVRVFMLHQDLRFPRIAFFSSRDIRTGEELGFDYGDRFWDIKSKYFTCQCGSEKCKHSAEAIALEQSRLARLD
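Step 1: enzyme (final 20 nM) with compound, 15 min RT. Step 2: substrate peptide 500 nM and SAM 20 uM, 2 h RT. Step 3: anti-H3K9me1 antibody and AlphaScreen beads, 10 min, then plate read.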
HP1b binding inh: HP1-beta chromodomain-methylated histone interaction inhibition. P83916. AlphaScreen HP1-beta / biotin-H3K9me3 peptide binding. Potency, µM (titrated, usually from 114 µM), without a hit: top-dose activity change, negative = inhibition, hits mostly inhibitors. 390,000 tested, 0.56% active. AID 540317; also: nearly all actives have a fitted effect of over 70% in size
Target sequence (P83916 whole entry, looked up): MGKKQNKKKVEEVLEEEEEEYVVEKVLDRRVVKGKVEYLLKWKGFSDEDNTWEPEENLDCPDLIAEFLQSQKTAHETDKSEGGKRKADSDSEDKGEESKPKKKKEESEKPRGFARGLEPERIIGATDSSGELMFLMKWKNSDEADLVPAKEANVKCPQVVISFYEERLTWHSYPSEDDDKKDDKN
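AlphaScreen: HP1-beta (50 nM) preformed 30 min with biotin-H3(1-18)K9me3 peptide (50 nM) in PBS pH 7.4, 0.01% Tween-20. Compound added for 30 min at RT, then streptavidin donor/nickel chelate acceptor beads (10 ug/mL) for 30 min.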
Active calls of the source: *; ? = inconclusive; . = no result given; [ ] = another dose, or the depositor's remark. Calls follow the shape of the dose curve; as a rule, active = well fitted curve in the direction sought with a large enough effect; inconclusive = small, poorly fitted or top-dose-only effect, or another doubt; inactive = no such curve, though single readings can be large; an effect the other way counts as inactive or inconclusive. Potency is read from the fitted curve at half-maximal effect.

SMILES | BAZ2B inh | Sfp inh | PLK1 PBD block | JMJD2A Tudor inh | G9a inh | HP1b binding inh
COCCCn1c(=O)c2ccccc2c2ccccc2c1=O | -29% | 18% | -1% | 25% | 65%[59 µM] | 46%
CC(=O)c1c(C(=O)O)[nH]c(C(=O)O)c1C | ? | 0% | -18% | -18%[11.4 µM] | 16µM* | 5%
CC(=O)Nc1ccc(S(=O)(=O)NCC(CCC(=O)O)C(F)(F)F)cc1 (stereo unspecified) | -13% | -1% | 13µM* | 16µM* | -1% | -3%
COc1ccccc1C(=O)Nc1ccccc1OCc1cc(=O)n2cc(C)sc2n1 | -18% | . | . | -9% | -24%[59 µM] | 39%
C=CCOC(=O)N[C@H](c1ccccc1)C(C(C)=O)C(C)=O | . | 9% | . | . | . | .
C=CCNc1nc(C(=O)OCC(=O)c2ccc(Cl)cc2)cs1 | 35µM* | . | -26% | 50µM* | 50µM* | -38%
CCOc1cc(/C=C2/NC(=O)N(Cc3ccccc3F)C2=O)ccc1O | 8% | 1% | 1% | -2% | -1%[59 µM] | 21%
CCOC(=O)[C@]12CCCC=C1N(CCc1ccc(OC)c(OC)c1)C(=O)[C@H](CC(=O)N1CCCCC1)C2 | . | . | 5% | . | . | .
O=C(Nc1ccc(-c2csc(Nc3ccc(Cl)cc3)n2)cc1)c1ccccc1 | . | . | -13% | -11% | . | 25%
CCc1nc(CNC(=O)C2CCC(=O)N(Cc3cccc(OC)c3)C2)no1 (stereo unspecified) | -8% | 2% | 2% | 0% | -6% | 29%
O=C(O)/C(=C\c1ccco1)NC(=O)c1ccc(Br)o1 | . | . | -16% | ? | . | 10%
COc1ccccc1Nc1nc(-c2sc(N)nc2C)cs1 | ? | 50µM* | -20% | ? | 13µM* | ?
Cc1cc(S(=O)(=O)Nc2nc(CN3CCOCC3)nc3sc4c(c23)CCC4)cc(C)c1C | ? | . | ? | -35% | 45µM* | -4%
Cc1ccc2cc(C(c3nnnn3CC3CCCO3)N3CCc4ccccc4C3)c(=O)[nH]c2c1 (stereo unspecified) | 2% | 10µM* | -21% | -34% | ? | 16%
Cn1c(=O)c(=O)n(C)c2cc(NC(=O)c3cccc(F)c3)c(Cl)cc21 | -16% | . | . | -13% | -2%[59 µM] | 17%
CCCNc1c(NS(=O)(=O)c2cccs2)c(=O)oc2ccccc12 | -9% | 5% | -6% | -9% | 19% | 35%
CCc1cc[n+](C2=C([O-])c3ccccc3C(=O)/C2=N\S(=O)(=O)c2cccs2)cc1 | ? | 11% | ? | 79µM* | ? | ?
NS(=O)(=O)c1ccc(N2C(=O)C(=O)/C(=C(/O)c3ccccc3)C2c2ccc(Cl)cc2)cc1 (stereo unspecified) | 7% | 10% | -3% | -9% | 50µM* | 15%
CCN(CC)C(=O)Oc1c(Cl)cc(Cl)c2cccnc12 | 1% | 8% | 0% | -6% | . | 44%
CC(C)=NO[C@@H](C)c1cn([C@H](CO)Cc2ccccc2)nn1 | . | 6% | . | . | . | .
Fc1ccc(NCc2nc3ccccc3n2CCOc2ccccc2Cl)cc1 | 14% | . | . | -20% | 12%[59 µM] | 33%
CC1CN(C2CCN(C(=O)c3cccc(Cl)c3)CC2)CC(C)O1 (stereo unspecified) | -32% | -22% | -4% | 8.9µM* | 91%[59 µM] | ?
COc1cccc(Nc2nc(-c3sc(NC(=O)c4ccco4)nc3C)cs2)c1 | ? | -13% | ? | ? | 40µM* | -32%
COc1cc(/C=N/NS(=O)(=O)c2ccc(C)c([N+](=O)[O-])c2)ccc1O | . | -27% | ? | -9% | ? | 15%
CCCCn1c(N)c(N(CC(C)C)C(=O)CSCC(=O)Nc2cccc(C)c2)c(=O)[nH]c1=O | -6% | . | -7% | -12% | -11% | 12%
SMILES | BAZ2B inh | Sfp inh | PLK1 PBD block | JMJD2A Tudor inh | G9a inh | HP1b binding inh
COC(=O)c1c(NC(=O)c2cnccn2)sc2c1CCC2 | -14% | -23% | -23% | -8% | 20%[2.33 µM] | 43%
CCOC(=O)c1nnn(-c2nonc2N)c1-c1ccc(Cl)cc1 | -12% | 8% | -9% | -10% | 8% | 13%
Cc1cc(-c2csc(NC(=O)C3=COCCO3)n2)c(C)n1C | -3% | . | ? | -22% | 50µM* | -10%
COC(=O)c1sc2cc(C(F)(F)F)cnc2c1-c1cccnc1 | 12% | 0% | -8% | -9% | 16%[59 µM] | 3%
CN(C)c1ccc(C(CNS(=O)(=O)c2ccc(F)cc2)N2CCOCC2)cc1 (stereo unspecified) | -32% | . | . | -31% | -18%[59 µM] | 10%
COc1cc(C(c2c(O)cc(C)[nH]c2=O)c2c(O)cc(C)[nH]c2=O)ccc1O | -3% | 7% | -11% | -11% | -6% | -10%
Cc1ccc(Cn2cc(/C=N/Nc3ccc([N+](=O)[O-])cn3)c3ccccc32)cc1 | -21% | -8% | 0% | -22% | 50µM* | 4%
O=S(=O)(c1cccc2nsnc12)N1CCN(c2ccccc2F)CC1 | ? | 0% | 24µM* | 50µM* | . | ?
O=c1c2ccccc2n2c(=S)[nH]nc2n1-c1ccccc1 | ? | 45µM* | 21µM* | 3.2µM* | 5µM* | ?
O=C(Oc1cccc(C(=S)N2CCOCC2)c1)c1ccc([N+](=O)[O-])cc1[N+](=O)[O-] | ? | ? | ? | -35% | 25µM* | ?
Cc1cccc(OCC(=O)NCC2(N3CCN(C)CC3)CCCCC2)c1 | -9% | . | . | -13% | -12%[59 µM] | 11%
Cn1nc(C(=O)O)c(=O)n(C)c1=O | . | . | 27µM* | 89µM* | . | -39%
COc1ccccc1C(=O)Nc1cc(C)on1 | 2% | 17% | -10% | 1% | -20% | 50%
Cc1ccc(S(=O)(=O)NCCCCCC(=O)Nc2ccccc2)cc1 | -3% | 10% | 1% | 6% | 9% | 20%
CN(C)N(C(=O)c1cc(-c2cccs2)nn1-c1ccccc1)C1CCS(=O)(=O)C1 (stereo unspecified) | 20% | . | -3% | -22% | 18µM* | 14%
CCN1C(=O)[C@H]2[C@@H](c3ccc(-c4ccc(F)cc4)c(OC)c3)N[C@@](C)(C(=O)OC)[C@H]2C1=O | 56µM* | . | -7% | ? | ? | 26%
CN1CCN(c2ccc(NC(=S)NC(=O)/C=C/c3ccco3)cc2)CC1 | ? | -23% | -25% | ? | 45µM* | -21%
